For test [1], the system named is Plasmodium falciparum Sir2 (PF13_0152, Sir2A). The test can be described thus: pfSir2 binders on small-molecule microarrays, primary screen, biochemical, small-molecule microarray, 635 nm fluorescence (AID 1098).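 Also: score merges spot fluorescence intensity with its signal-to-noise ratio.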 The following applies: small-molecule microarray binding, fluorescence 635 nm; higher = more signal.
Test [2] is described as follows: small-molecule microarray binders of probe aDKK1, primary screen, biochemical, biotinylated probe, 635/667 nm fluorescence (AID 1099).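 Also: score merges 667nm spot fluorescence with signal to noise across triplicate slides.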 The following applies: higher = more signal.
Test [3] is described as follows: small-molecule microarray binders of probe aCHRDL2, primary screen, biochemical, biotinylated probe, 635/667 nm fluorescence (AID 1100). To be noted: higher = more signal.
Test [4] is described as follows: splicing luciferase reporter signal modulators, primary screen, spliceosome inhibition project, cell-based, HEK293, splice +/- reporter (AID 1101).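 Also: HEK293 cells carrying a splicing-competent luciferase reporter gene; test concentration not given here.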 The following applies: luminescence, 24 h, higher = more signal, called active from +8 up or from −8 down. A general note: Reporter assays use an easily measured gene product as a stand-in for the process of interest.
In test [5] the target is Fibroblast growth factor 10 (Homo sapiens) (UniProt O15520). The test can be described thus: FGF10 binders on small-molecule microarrays, primary screen, biochemical, small-molecule microarray, 635 nm fluorescence (AID 1102). To be noted: FGF10 binding, fluorescence 635 nm, higher = more signal.
Sequence of Fibroblast growth factor 10 (Homo sapiens) (O15520 whole entry, looked up): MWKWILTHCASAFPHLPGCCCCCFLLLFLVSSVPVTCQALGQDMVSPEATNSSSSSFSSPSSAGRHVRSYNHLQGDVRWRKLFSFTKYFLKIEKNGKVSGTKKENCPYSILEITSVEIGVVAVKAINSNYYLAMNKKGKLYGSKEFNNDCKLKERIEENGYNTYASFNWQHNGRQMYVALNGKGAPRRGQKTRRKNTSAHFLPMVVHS
Test [6] deals with glycogen synthase kinase-3 (GSK3A per assay name; protocol says GSK3B). The test can be described thus: GSK3 binders on small-molecule microarrays, primary screen, biochemical, small-molecule microarray, 635 nm fluorescence, GSK3A (AID 1103). Also: the record names both GSK3A and GSK3B. To be noted: small-molecule microarray binding, fluorescence 635 nm; higher = more signal.
Test [7] concerns the target Epidermal growth factor receptor (Homo sapiens) (UniProt P00533). The test can be described thus: EGFR binders on small-molecule microarrays, primary screen, biochemical, small-molecule microarray, 635 nm fluorescence (AID 1104).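 Also: score merges 667 nm emission intensity with spot signal to noise over triplicate slides.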 To be noted: EGFR binding, higher = more signal.
Test [8] concerns the target Follistatin-related protein 3 (Homo sapiens) (UniProt O95633). The test can be described thus: FSTL3 binders on small-molecule microarrays, primary screen, biochemical, small-molecule microarray, 635 nm fluorescence (AID 1105).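 Also: score merges emission near 667 nm and signal to noise per printed spot across three slides.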 The following applies: FSTL3 binding, higher = more signal.
The target of test [9] is Dickkopf-related protein 1 (Homo sapiens) (UniProt O94907). In words: DKK1 binders on small-molecule microarrays, primary screen, biochemical, small-molecule microarray, 635 nm fluorescence scan (AID 1106).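 Also: score merges emission near 667 nm with signal to noise over three replicate slides.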 To be noted: DKK1 binding, higher = more signal.
Sequence of Dickkopf-related protein 1 (Homo sapiens) (O94907 whole entry, looked up): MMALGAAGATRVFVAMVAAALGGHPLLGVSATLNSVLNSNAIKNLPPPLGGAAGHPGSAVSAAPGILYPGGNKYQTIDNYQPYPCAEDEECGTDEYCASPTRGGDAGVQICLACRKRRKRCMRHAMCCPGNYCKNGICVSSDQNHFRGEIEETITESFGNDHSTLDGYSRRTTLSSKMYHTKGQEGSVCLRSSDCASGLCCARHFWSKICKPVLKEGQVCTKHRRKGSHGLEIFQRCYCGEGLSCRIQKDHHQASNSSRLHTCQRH
In test [10] the test system is Inhibin beta A chain (activin A). The test can be described thus: INHBA (activin A) binders on microarrays, primary screen, biochemical, small-molecule microarray, 635 nm fluorescence scan (AID 1107).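 Also: mouse activin A protein probed at 4.33 µg/mL on printed slides; score merges bound-protein fluorescence near 667 nm with spot signal-to-noise.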 To be noted: small-molecule microarray binding, higher = more signal.
Test [11] concerns Human papillomavirus type 1a protein E7 (residues 44-93). The test can be described thus: HPV1a E7 fragment binders on microarrays, primary screen, biochemical, small-molecule microarray, residues 44-93, 635 nm fluorescence (AID 1108).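 Also: E7 fragment applied at 1 µg/mL in TBST for 1 h at 4 C; score combines spot fluorescence with its signal to noise ratio.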 The following applies: small-molecule microarray binding, fluorescence 635 nm; higher = more signal.
A short description of test [12]: modulators of HCV replicon luciferase signal, primary screen, HCV replication inhibitor project, Huh7 cells, luciferase reporter (AID 1109).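 Also: huh7 hepatoma cells harbouring a luciferase neomycin HCV replicon reporter; luciferase luminescence as measure of HCV replicon replication; test concentration not given here.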 To be noted: 48 h, higher = more signal.
Test [13] addresses Left-right determination factor 2 (Homo sapiens) (UniProt O00292). The test can be described thus: LEFTY2 binders on small-molecule microarrays, primary screen, biochemical, small-molecule microarray, 635 nm fluorescence scan (AID 1110). The following applies: LEFTY2 binding, higher = more signal.
Test [14] deals with Calmodulin-1 (Homo sapiens) (UniProt P0DP23). In words: CALM1 binders on microarrays, EGTA buffer, profiling panel, biochemical, small-molecule microarray, Cy5-labelled CALM1 (AID 1111).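 Also: labelled calmodulin applied in Tris saline Tween buffer holding calcium plus EGTA and DTT.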 To be noted: Cy5-CALM1 binding fluorescence, higher = more signal.
The target is the same in test [15]. In words: calcium-bound CALM1 binders on microarrays, profiling panel, artefact control for SMM control-protein annotation, biochemical, small-molecule microarray, Cy5-labelled CALM1, plus calcium (AID 1112).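 Also: score merges spot fluorescence with signal to noise from triplicate slides.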 The following applies: Cy5-CALM1 binding fluorescence, higher = more signal.
A short description of test [16]: small-molecule microarray binders of probe aWnt5a, primary screen, biochemical, biotinylated probe, 635/667 nm fluorescence (AID 1113).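 Also: score merges 667 nm fluorescence intensity with signal-to-noise per printed feature.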 To be noted: higher = more signal.
The nature of test [17]: small-molecule microarray binders of probe aShh, primary screen, biochemical, biotinylated probe, 635/667 nm fluorescence (AID 1114).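 Also: probe is biotin-labelled aShh protein from a stem cell growth factor screen; measures binding of labelled protein to compounds printed on the slide; score merges feature fluorescence at 667 nm with signal-to-noise.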 The following applies: higher = more signal.
Test [18] in a line: small-molecule microarray binders of probe aNog, primary screen, biochemical, biotinylated probe, 635/667 nm fluorescence (AID 1115).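 Also: probe is biotinylated aNog protein used at 0.15 µg/mL for 1 h at 4 C; z-score combines 667 nm fluorescence of each spot with its signal to noise.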 The following applies: higher = more signal.
The target in test [19] is Torsin-1A-interacting protein 1 (Homo sapiens) (UniProt Q5JTV8). In words: LAP1 binders from COS7 cell lysate, primary screen, small-molecule microarray, 635/667 nm fluorescence (AID 1116). To be noted: COS7-hLAP1 lysate binding, 635 nm fluorescence, higher = more signal.
Sequence of Torsin-1A-interacting protein 1 (Homo sapiens) (Q5JTV8 whole entry, looked up): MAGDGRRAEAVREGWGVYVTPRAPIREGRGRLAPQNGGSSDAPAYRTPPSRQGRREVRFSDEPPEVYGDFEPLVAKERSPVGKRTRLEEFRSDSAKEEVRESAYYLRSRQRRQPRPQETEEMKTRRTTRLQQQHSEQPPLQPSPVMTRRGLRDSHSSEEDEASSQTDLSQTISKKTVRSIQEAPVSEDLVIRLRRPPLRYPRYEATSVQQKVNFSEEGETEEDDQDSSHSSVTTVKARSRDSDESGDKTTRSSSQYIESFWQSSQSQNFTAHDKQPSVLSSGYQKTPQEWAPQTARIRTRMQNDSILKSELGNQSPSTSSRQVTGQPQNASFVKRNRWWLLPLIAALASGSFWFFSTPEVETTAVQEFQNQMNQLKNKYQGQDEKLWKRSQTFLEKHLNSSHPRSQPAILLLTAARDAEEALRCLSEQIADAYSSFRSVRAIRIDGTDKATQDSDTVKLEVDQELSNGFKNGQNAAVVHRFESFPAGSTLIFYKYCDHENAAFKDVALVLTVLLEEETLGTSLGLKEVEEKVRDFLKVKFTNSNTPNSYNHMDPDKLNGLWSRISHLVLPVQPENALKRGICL
Test [20] addresses Alpha-bungarotoxin (Bungarus multicinctus) (UniProt P60615). The test can be described thus: alpha-bungarotoxin binders on microarray, profiling panel, artefact control for SMM control protein annotation, biochemical, small-molecule microarray, Alexa647 label, 635/667 nm fluorescence (AID 1117). To be noted: alpha-BTX-A647 binding fluorescence, higher = more signal.

Active and inactive are the calls of the source.

Sequence of Left-right determination factor 2 (Homo sapiens) (O00292 whole entry, looked up): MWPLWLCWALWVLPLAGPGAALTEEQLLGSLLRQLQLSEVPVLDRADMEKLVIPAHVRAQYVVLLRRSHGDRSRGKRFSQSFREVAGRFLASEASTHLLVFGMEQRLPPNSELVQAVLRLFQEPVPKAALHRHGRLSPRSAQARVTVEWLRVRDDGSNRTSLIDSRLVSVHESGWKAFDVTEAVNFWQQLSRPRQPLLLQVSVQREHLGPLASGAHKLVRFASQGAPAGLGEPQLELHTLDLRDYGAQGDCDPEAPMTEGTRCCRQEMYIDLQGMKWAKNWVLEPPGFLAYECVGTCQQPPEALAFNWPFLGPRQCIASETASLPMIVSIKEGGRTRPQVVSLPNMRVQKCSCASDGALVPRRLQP
Sequence of Epidermal growth factor receptor (Homo sapiens) (P00533 whole entry, looked up): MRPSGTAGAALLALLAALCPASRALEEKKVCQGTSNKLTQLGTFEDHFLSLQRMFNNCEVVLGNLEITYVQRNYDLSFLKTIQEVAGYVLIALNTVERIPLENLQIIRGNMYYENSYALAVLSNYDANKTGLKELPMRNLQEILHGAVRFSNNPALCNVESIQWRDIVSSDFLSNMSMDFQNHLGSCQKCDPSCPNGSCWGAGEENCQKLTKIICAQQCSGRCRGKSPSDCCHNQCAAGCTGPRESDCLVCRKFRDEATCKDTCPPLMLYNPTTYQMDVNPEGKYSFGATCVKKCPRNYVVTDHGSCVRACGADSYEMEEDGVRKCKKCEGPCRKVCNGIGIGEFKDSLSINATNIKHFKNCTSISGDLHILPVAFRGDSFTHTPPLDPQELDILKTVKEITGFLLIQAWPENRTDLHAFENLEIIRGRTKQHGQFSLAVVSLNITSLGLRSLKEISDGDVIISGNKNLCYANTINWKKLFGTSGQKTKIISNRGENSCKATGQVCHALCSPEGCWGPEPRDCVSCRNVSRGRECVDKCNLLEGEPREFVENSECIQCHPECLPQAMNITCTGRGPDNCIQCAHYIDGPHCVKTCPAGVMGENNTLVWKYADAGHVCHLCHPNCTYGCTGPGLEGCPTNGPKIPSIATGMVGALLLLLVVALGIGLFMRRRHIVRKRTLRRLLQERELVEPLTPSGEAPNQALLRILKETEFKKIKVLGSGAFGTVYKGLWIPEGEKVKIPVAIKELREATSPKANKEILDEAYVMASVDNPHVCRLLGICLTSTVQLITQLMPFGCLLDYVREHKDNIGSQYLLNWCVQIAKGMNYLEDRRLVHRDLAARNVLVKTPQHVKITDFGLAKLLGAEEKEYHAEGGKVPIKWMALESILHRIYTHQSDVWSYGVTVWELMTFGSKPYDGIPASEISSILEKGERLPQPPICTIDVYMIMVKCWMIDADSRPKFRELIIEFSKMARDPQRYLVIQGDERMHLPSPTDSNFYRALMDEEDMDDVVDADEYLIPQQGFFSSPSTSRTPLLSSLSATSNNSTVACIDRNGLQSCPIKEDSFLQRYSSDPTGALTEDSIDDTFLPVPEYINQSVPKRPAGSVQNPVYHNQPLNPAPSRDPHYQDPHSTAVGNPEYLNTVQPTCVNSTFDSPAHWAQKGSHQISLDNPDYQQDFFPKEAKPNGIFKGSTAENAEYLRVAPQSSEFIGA
Sequence of Follistatin-related protein 3 (Homo sapiens) (O95633 whole entry, looked up): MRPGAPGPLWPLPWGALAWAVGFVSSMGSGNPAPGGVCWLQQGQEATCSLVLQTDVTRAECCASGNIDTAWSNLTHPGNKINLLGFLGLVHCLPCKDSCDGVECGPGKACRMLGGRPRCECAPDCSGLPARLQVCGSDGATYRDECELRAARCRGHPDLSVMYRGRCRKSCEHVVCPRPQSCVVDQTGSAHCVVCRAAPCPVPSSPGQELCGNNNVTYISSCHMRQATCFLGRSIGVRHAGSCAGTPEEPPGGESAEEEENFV
Sequence of Alpha-bungarotoxin (Bungarus multicinctus) (P60615 whole entry, looked up): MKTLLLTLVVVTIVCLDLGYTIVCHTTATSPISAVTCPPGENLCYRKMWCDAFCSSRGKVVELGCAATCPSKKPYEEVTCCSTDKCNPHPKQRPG

On to `O=C(NC1CC1)[C@@H]1c2ccccc2C(=O)N(Cc2ccc(OC(F)(F)F)cc2)[C@H]1c1ccc(CO)cc1`, for which the composite z-score in test [1] is 0.572; in test [2], -0.082; in test [3], 0.111; in [5], 0.567; in test [6], -0.589; in test [7], 0.0972. For the same molecule, the composite z-score worked out at 0.301 in [8]; 0.864 in [9]; 0.301 in [10]; 1.13 in test [11]; 0.108 in [13]; 0.168 in [14]. The composite z-score was 1.06 in test [15]; -0.0758 in test [16]; -0.0735 in test [17]; -0.399 in [18]; -0.436 in test [19]; -0.258 in test [20]. For the same molecule, the z-score in [4] is -0.599 (inactive); in test [12] it was -1.06.

For `O=C1N(CCS(=O)(=O)c2ccccc2)c2ccccc2C[C@]12N=C(c1ccc(OCCCO)cc1)O[C@@H]2c1ccccc1`, the composite z-score in test [1] amounted to 1.23; in test [2], 0.924; in [3], 0.775; in test [5], 1.02; in [6] it was 1.19; in test [7] it was 0.468. Moreover, the composite z-score in test [8] came to 1.34; in test [9] it was 1.01; in [10] it was 0.865; in test [11] it was 1.42; in test [13], 0.845; in test [14], 2.28. Moreover, the composite z-score in test [15] is 0.565; in [16], 0.0704; in test [17] it was -0.0146; in test [18], 0.217; in test [19], 1.93; in test [20], 1.91. Besides, the z-score is 0.276 (inactive) in test [4] and -1.74 in test [12].

With `C=C(CCCC)C(=O)CC[C@H](OC(=O)c1ccccc1-c1ccccc1C(=O)O)c1ccc(OCCO)cc1`, the composite z-score in test [1] is 1.25; in test [2], -0.253; in [3], -0.403; in [5], 0.569; in test [6], 0.107; in [7], 0.12. The composite z-score came out at 0.0258 in test [8]; 0.248 in [9]; 1.09 in test [10]; 1.34 in test [11]; 0.849 in test [13]; 0.945 in test [14]. The composite z-score was -0.898 in test [15]; -0.119 in [16]; -0.154 in test [17]; -0.495 in test [18]; 0.479 in [19]; 1.02 in test [20]. Also, the z-score is 1.02 (inactive) in test [4] and -2.05 in test [12].

`CN(C)CCCC[C@@H]1NC(=O)[C@@H]2C[C@H](C(=O)NCCCCCN)[C@H](c3cccc(OCCO)c3)N2C1=O`: the composite z-score in test [1] was 0.789; in [2] it was -0.0024; in test [3], -0.21; in test [5] it was 0.824; in test [6], 1.16; in test [7], 0.428. Further, the composite z-score in test [8] was 0.567; in [9] it was 0.565; in test [10] it was -0.401; in test [11], 1.11; in test [13], 0.64; in test [14], 1.77. Moreover, the composite z-score is 0.717 in [15]; -0.174 in test [16]; -0.16 in [17]; -0.301 in test [18]; 1.05 in [19]; 0.293 in test [20]. For the same molecule, the z-score in test [4] is -1.66 (inactive); in test [12], 0.663.

`COC(=O)[C@@]1(Cc2ccc(OC)cc2)[C@H]2c3cc(C(=O)N4CCCC4)n(Cc4ccc(C(F)(F)F)nc4)c3C[C@H]2CN1C(=O)c1ccccc1`: the composite z-score in [1] was 1.27; in [2], 0.0202; in test [3] it was 0.872; in [5], 0.69; in test [6], -0.478; in test [7] it was 0.282. In addition, the composite z-score is 0.11 in test [8]; -0.301 in test [9]; 0.918 in test [10]; 0.381 in test [11]; -0.412 in test [13]; 0.0624 in [14]. Moreover, the composite z-score in test [15] is -0.954; in test [16] it was 0.037; in [17] it was -0.153; in test [18], 0.374; in test [19], 0.476; in test [20], -0.075. In addition, the z-score in [4] was -4.53 (inactive); in test [12], -2.25.

Regarding `COc1ccc([Si](C)(C)[C@@H]2[C@@H](CC(=O)N3Cc4ccccc4C[C@H]3CO)O[C@]3(C(=O)N(Cc4ccc(N5CCOC5=O)cc4)c4ccccc43)[C@H]2C)cc1`, the composite z-score in [1] is 1.09; in test [2], -0.115; in test [3] it was -0.271; in test [5], 0.723; in test [6], 0.969; in [7] it was 0.916. In addition, the composite z-score in [8] is 1.24; in test [9], 0.945; in [10] it was 1.03; in [11], 0.225; in test [13] it was 0.874; in test [14], -0.422. Also, the composite z-score in [15] was -0.497; in test [16] it was -0.119; in test [17], 0.0639; in [18], -0.339; in test [19], 1.86; in test [20], 1.42. The z-score in [4] was -1.36 (inactive); in test [12] it was -3.78.
